Bioassay records (PubChem)
Many of the other results were omitted from the sample, so hits are more common in it than they were.
Lassa entry inh: blocks Lassa virus binding to or entry into cells. 300,000 compounds, 1.2% hits. Lassa virus pseudotype entry inhibition, cell reporter. AID 540256. Potency, µM (series often up to 37.9 µM), for the others: top-dose activity change, negative = inhibition, hits mostly inhibitors; calls by dose curve; tested in HEK293 cells; also: potency is read from the fitted curve at half-maximal effect; % is scaled to controls: 0 for no effect and ±100 for the full control effect; nearly all actives have a fitted effect of over 50% in size
CHX counter: counter-screen hit for Shiga toxin inhibitors, cycloheximide; cell reporter, cycloheximide protein synthesis inhibition counterscreen; max response, %; 300,000 compounds, 12% hits; in the data active = max response mostly above about 13%, no sharp cut-off; inactive = mostly below about 14%; also: read at 38.3 µM for the half of the compounds with a filed dose; 0% is about no effect
MARV entry inh: Marburg virus entry inhibition. Marburg virus pseudotyped entry inhibition, cell reporter. Potency, µM (series often up to 37.8 µM), for the others: top-dose activity change, negative = inhibition, actives largely listed as inhibitors. 300,000 compounds, 1.8% hits. AID 540276; calls by dose curve; tested in HEK293 cells; also: potency is read from the fitted curve at half-maximal effect; % is scaled to controls: 0 for no effect and ±100 for the full control effect
Vaccinia Venus: inhibitors of vaccinia virus (Venus reporter); 330,000 compounds, 0.46% hits; Potency, µM (top dose mostly 36.5 µM), for the others: top-dose activity change, negative = inhibition, hits mostly inhibitors; Vaccinia virus Venus reporter expression, fluorescence; calls by dose curve; tested in A549 cells; also: potency is read from the fitted curve at half-maximal effect; % is scaled to controls: 0 for no effect and ±100 for the full control effect; nearly all actives have a fitted effect of over 30% in size
Vaccinia mCherry: vaccinia inhibition (mCherry reporter); Potency, µM (highest dose often 36.5 µM), without a hit: at the top dose activity change, negative = inhibition, usual class: inhibitors; Vaccinia virus mCherry reporter infection, fluorescence; AID 720579; 310,000 compounds, 0.63% hits; calls by dose curve; tested in A549 cells; also: potency is read from the fitted curve at half-maximal effect; % is scaled to controls: 0 for no effect and ±100 for the full control effect; nearly all actives have a fitted effect of over 35% in size
Shiga inhibitor: inhibitors of Shiga toxin in Vero cells; Vero cells, Shiga toxin protein synthesis inhibition reporter; inhibition, % at 38.7 µM; 290,000 compounds, 9.2% hits; in the data active = inhibition mostly above about 28%, no sharp cut-off; inactive = mostly below about 43%; also: 0% is about no effect
* hit, by the source's call; i = inactive; ? = inconclusive; nt = not tested or not shown; [ ] = dose if it differs, or a comment.

SMILES | Lassa entry inh | CHX counter | MARV entry inh | Vaccinia Venus | Vaccinia mCherry | Shiga inhibitor
Cc1cn(C2CC3OCC(NC(=O)C(NC(=O)OC(C)(C)C)C(C)OCc4ccccc4)C3O2)c(=O)[nH]c1=O (stereo unspecified) | nt | -2 | nt | nt | nt | -3
COc1ccc(CN2CCN(C(=O)c3ccc(S(=O)(=O)NCc4ccco4)cc3)CC2)cc1 | ? | nt | 0.32µM* | -28% | -14% | nt
CC(C)C(=O)N=c1sc2cccc(F)c2n1C | nt | 10* | nt | nt | nt | 17
Cc1c(C(=O)N2CC3CCC2C3)sc2ncnc(NCCc3ccccn3)c12 (stereo unspecified) | nt | nt | nt | -8% | -13% | nt
CC(=O)N1CCc2cc([N+](=O)[O-])ccc21 | 19% | nt | -7% | -9% | i | nt
O=C(COC(=O)c1cccs1)Nc1ccc(Cl)cn1 | 1% | nt | -30% | -2% | i | nt
O=C(Nc1ccc(F)c(Cl)c1)C1Cc2ccccc2CN1S(=O)(=O)c1ccc(F)cc1 (stereo unspecified) | 0%[46.1 µM] | nt | -8%[46.1 µM] | -20% | -15% | nt
COc1cccc(OCc2cc(C(=O)N(C)CCC3CCCCO3)no2)c1 (stereo unspecified) | -26% | 75* | 12% | -10% | -16% | 152*
CC/C(=N\NC(=O)c1ccccc1Cl)c1c(O)n(C2CCCCC2)c(=O)[nH]c1=O | nt | 14* | nt | nt | nt | 12
O=C(c1ccc2c(c1)N(Cc1cccc(Cl)c1)C(=O)c1ccccc1S2(=O)=O)N1CCN(Cc2ccccc2)CC1 | ? | nt | nt | -11% | -17% | nt
CC(CCc1ccccc1)NC(=O)C1CCCN(C(=O)c2cc3sccc3n2C)C1 (stereo unspecified) | ? | -6 | -6% | -24% | -13% | -9
CCOc1ccc(NC(=O)CCNC(=O)Cn2ccc3ccccc3c2=O)cc1 | -3% | -5 | 5%[46.1 µM] | -8% | -10% | 1
O=C(N/N=C\c1ccc2c(c1)OCO2)c1ccco1 | ? | 28* | ? | -12% | i | 59*
COc1ccc(OC)c2[nH]c(=O)c(CCNC(=O)c3cccs3)cc12 | 1% | 3 | 5% | -2% | 6% | -20
Cc1nn(Cc2c(F)c(F)c(F)c(F)c2F)c(C)c1NC(=O)c1ccc(COc2ccc(F)cc2)o1 | -22% | -1 | 3.7µM* | nt | nt | -14
COc1ccc(/C(C)=N/Nc2ccc(C(=O)O)cc2)cc1OC | ? | 41* | ? | -9% | -11% | 63
Clc1ccc(/C=N/Nc2nnc(-c3ncc[nH]3)c3ccccc23)cc1 | -17% | 34* | -24% | nt | nt | 112*
COCCSc1nnc(NC(=O)CSc2ccccc2)s1 | -13% | 8 | 5% | 0% | -9% | -9
CCOc1cc(CNc2ccc(N(C)C)cc2)cc(Br)c1OCC(=O)NC(C)(C)C | ? | 36* | -10% | -15% | nt | 38*
O=C(O/N=C1/CCCc2occc21)c1ccccc1 | 0% | 26* | -1% | 3% | nt | 54*
CC(/C=C1\SC(=O)N(CC(=O)Nc2ccc(O)cc2)C1=O)=C\c1ccccc1 | -24% | 29 | -19% | 12% | -23% | 40*
COc1ccc(CCNC(=O)Nc2ccccc2[N+](=O)[O-])cc1 | 5% | 37* | 26%[46.1 µM] | 0% | -6% | 67*
CC(/C=C/C(=O)c1ccc(C)cc1)=C\c1ccccc1 | ? | 18* | -1% | 1% | -26% | 22
COc1cc(/C=N/Nc2nc(Nc3ccc(C)cc3)nc(-n3nc(C)cc3C)n2)cc(OC)c1OC | ? | 7 | ? | nt | nt | 109*
O=C(Nc1nc2ccc(Cl)cc2s1)[C@@H]1CCCN1C(=O)c1cccs1 | ? | 82* | ? | -16% | -8% | 81*
SMILES | Lassa entry inh | CHX counter | MARV entry inh | Vaccinia Venus | Vaccinia mCherry | Shiga inhibitor
COC(=O)[C@H](C=C[C@H](C)Cc1cc(Br)cc(OCc2ccccc2)c1OC)OCc1ccccc1 | nt | nt | -15%[14.2 µM] | nt | nt | nt
Cc1nnc(NC(=O)c2cccc(S(=O)(=O)N3CCc4ccccc43)c2)s1 | -2% | -5 | -5% | -11% | nt | -19
COc1cc(CCC(=O)Nc2ccc(C)c(S(=O)(=O)N(C)C)c2)cc(OC)c1OC | ? | -3 | ? | -24% | -17% | -5
COc1ccc(Nc2nc(C)c(C(C)=O)s2)cc1 | nt | nt | nt | 3% | i | nt
COc1ccc(S(=O)(=O)NCCCO)cc1-c1nnc2c3ccccc3c(C)nn12 | -8%[46.1 µM] | nt | 14%[46.1 µM] | -4% | -15% | nt
COc1ccc(CN2CCC3(CCC(CNC(=O)c4ccco4)O3)CC2)c(OC)c1C (stereo unspecified) | nt | nt | nt | -16% | -3% | nt
CCOc1ccc(C(=O)Nc2ccc3c(c2)OCCO3)cc1 | ? | 34* | ? | -16% | i | 49*
Cc1nn2c3c(cnc2c1-c1ccccc1)C(=O)CCC3 | 1% | 2 | -1% | nt | nt | 5
O=C(Nc1cccnc1)c1ccc([N+](=O)[O-])o1 | nt | 38* | nt | nt | nt | 71*
Cc1c(C(=O)NCC(c2ccc(Cl)cc2)N2CCOCC2)oc2ccccc12 (stereo unspecified) | -18%[46.1 µM] | nt | -29%[46.1 µM] | -6% | -1% | nt
Cc1cccc(NC(=O)c2cc(-c3ccco3)nc3ccccc23)n1 | 6% | 16* | 0% | -1% | -12% | 95*
Cc1ccc(C(=O)COC(=O)c2ccc(O)cc2)cc1 | ? | 33* | ? | -14% | -1% | 94*
CC[C@@]12C=C(C=Cc3ccccc3)[C@](CC)(C1)[C@H](c1ccccc1)CC2=O | nt | nt | 4%[14.2 µM] | nt | nt | nt
CCOc1cc(C2CC(=O)Nc3c2c(C)nn3-c2nc(C)cc(C)n2)ccc1O (stereo unspecified) | 12%[46.1 µM] | nt | 4%[46.1 µM] | -7% | 0% | nt
Cc1cc2nc(SCC(=O)Nc3ccccc3C(=O)O)[nH]c2cc1C | ? | 15 | 25%[46.1 µM] | -13% | -4% | 38*
COc1ccccc1C1CN(Cc2c(O)cccc2OC)Cc2ccccc2O1 (stereo unspecified) | nt | nt | nt | -15% | i | nt
CC(C)=CCC/C(C)=C/COc1c2occc2cc2ccc(=O)oc12 | nt | nt | nt | -1% | 44% | nt
O=C(C1CCOC1)N1CCOc2ccc(CN3CCC(Oc4cccnc4)CC3)cc2C1 (stereo unspecified) | nt | nt | nt | -1% | -6% | nt
O=C(c1ccc2oc(CCc3ccccc3)nc2c1)N1CCC(O)CC1 | nt | 52* | nt | nt | nt | 75*
CCOc1ccc(NC(=O)Cn2cc(C(=O)c3ccc(CC)cc3)c(=O)c3cc4c(cc32)OCO4)cc1 | 29%[46.1 µM] | nt | 6%[46.1 µM] | -10% | 2% | nt
COC(=O)c1sccc1NC(=O)Nc1ccc(C)c(C)c1 | nt | 41* | nt | nt | nt | 72*
O=C(c1cc2c(s1)CCCC2)n1cccn1 | 20% | 18* | ? | 2% | -5% | 9
CNC(=O)c1nc(C)n(-c2cc(Cl)cc(Cl)c2)n1 | 11% | 4 | -5% | nt | nt | -9
COc1cc(NC(=S)NCC2CCCO2)c(OC)cc1Cl (stereo unspecified) | nt | -1 | nt | nt | nt | -3
CC(C)(O)c1cc(=O)sc2nc3ccccc3n12 | ? | 32* | 0% | nt | nt | 70*
